In all, about 5,500 compounds went through this assay and about 2,000 (36%) were called active. Another 18% or so got no clear call; they are omitted. Some of the results follow. A number with no mark means an inactive call. Rule as the data show it: active = normalized growth mostly below about 0.91 (no sharp cut-off); inconclusive = no clear call, values can overlap the other calls; inactive = mostly above about 0.92.
Assay: chemical genetic growth profiling, strain panel (AID 1159580);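 also: tested at 20 µM; growth read once vehicle control cultures reached saturation at 30 °C; 1 = growth at the plate median or of vehicle wells; lower values mean less growth of the strain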
Conditions: growth OD
[1] = S. cerevisiae deletion strains, locus YDL101C, strain DUN1, hits give low values
[2] = S. cerevisiae deletion strains, locus YHR030C, strain SLT2, hits give low values
[3] = S. cerevisiae deletion strains, locus YAL013W, strain DEP1, hits give low values
[4] = S. cerevisiae deletion strains, locus YBR229C, strain ROT2, hits give low values
[5] = S. cerevisiae deletion strains, locus YDR150W, strain NUM1, hits give low values
[6] = S. cerevisiae deletion strains, locus YEL061C, strain CIN8, hits give low values
[7] = S. cerevisiae deletion strains, locus YGR078C, strain PAC10, hits give low values
[8] = S. cerevisiae deletion strains, locus YHR087W, strain rtc3, hits give low values
[9] = S. cerevisiae deletion strains, locus YJR043C, strain POL32, hits give low values
[10] = S. cerevisiae deletion strains, locus YJR075W, strain HOC1, hits give low values
[11] = S. cerevisiae deletion strains, locus YLR039C, strain RIC1, hits give low values
[12] = S. cerevisiae deletion strains, locus YLR058C, strain SHM2 (second series), hits give low values
[13] = S. cerevisiae deletion strains, locus YLR085C, strain ARP6, hits give low values
[14] = S. cerevisiae deletion strains, locus YLR262C, strain YPT6, hits give low values
[15] = S. cerevisiae deletion strains, locus YML094W, strain GIM5, hits give low values
[16] = S. cerevisiae deletion strains, locus YMR219W, strain ESC1, hits give low values
[17] = S. cerevisiae deletion strains, locus YMR263W, strain SAP30, hits give low values
[18] = S. cerevisiae deletion strains, locus YNL153C, strain GIM3, hits give low values
[19] = S. cerevisiae deletion strains, locus YNL298W, strain CLA4 (second series), hits give low values
[20] = S. cerevisiae deletion strains, locus YNL322C, strain KRE1, hits give low values
[21] = S. cerevisiae deletion strains, locus YNR030W, strain Alg12, hits give low values
[22] = S. cerevisiae deletion strains, locus YOL006C, strain TOP1, hits give low values
[23] = S. cerevisiae deletion strains, locus YPL055C, strain LGE1, hits give low values
[24] = S. cerevisiae deletion strains, locus YPL241C, strain CIN2, hits give low values
[25] = S. cerevisiae deletion strains, locus YPR135W, strain CTF4, hits give low values
[26] = S. cerevisiae strains, strain wild type, hits give low values

FC(F)(F)c1c2c(nc3cc(-c4ccco4)nn13)CCC2
normalized growth (S. cerevisiae deletion strains, locus YAR019C, strain CDC15, hits give low values): 0.965
normalized growth (S. cerevisiae deletion strains, locus YBL105C, strain PKC1, hits give low values): 0.973
normalized growth (S. cerevisiae deletion strains, locus YBR135W, strain CKS1, hits give low values): 0.964
normalized growth (S. cerevisiae deletion strains, locus YBR136W, strain MEC1, hits give low values): 0.971
normalized growth (S. cerevisiae deletion strains, locus YBR160W, strain CDC28, hits give low values): 0.975
normalized growth (S. cerevisiae deletion strains, locus YDL017W, strain CDC7, hits give low values): 0.971
normalized growth (S. cerevisiae deletion strains, locus YDL028C, strain MPS1, hits give low values): 0.971
normalized growth [1]: 0.967
normalized growth (S. cerevisiae deletion strains, locus YDL108W, strain KIN28, hits give low values): 0.967
normalized growth (S. cerevisiae deletion strains, locus YDL132W, strain cdc53, hits give low values): 0.96
normalized growth (S. cerevisiae deletion strains, locus YDL214C, strain PRR2, hits give low values): 0.9
normalized growth (S. cerevisiae deletion strains, locus YDR052C, strain DBF4, hits give low values): 0.966
normalized growth (S. cerevisiae deletion strains, locus YDR054C, strain cdc34, hits give low values): 0.952
normalized growth (S. cerevisiae deletion strains, locus YDR226W, strain ADK1, hits give low values): 0.968
normalized growth (S. cerevisiae deletion strains, locus YDR477W, strain SNF1, hits give low values): 0.882
normalized growth (S. cerevisiae deletion strains, locus YER123W, strain YCK3, hits give low values): 0.858
normalized growth (S. cerevisiae deletion strains, locus YER133W, strain GLC7, hits give low values): 0.912
normalized growth (S. cerevisiae deletion strains, locus YFL009W, strain cdc4, hits give low values): 0.968
normalized growth (S. cerevisiae deletion strains, locus YFL029C, strain CAK1, hits give low values): 0.96
normalized growth (S. cerevisiae deletion strains, locus YFR003C, strain YPI1, hits give low values): 0.976
normalized growth (S. cerevisiae deletion strains, locus YFR019W, strain FAB1, hits give low values): 0.959
normalized growth (S. cerevisiae deletion strains, locus YFR028C, strain CDC14, hits give low values): 0.969
normalized growth (S. cerevisiae deletion strains, locus YGR040W, strain KSS1, hits give low values): 0.875
normalized growth (S. cerevisiae deletion strains, locus YGR052W, strain FMP48, hits give low values): 0.942
normalized growth (S. cerevisiae deletion strains, locus YGR092W, strain DBF2, hits give low values): 0.815
normalized growth [2]: 0.702 (active)
normalized growth (S. cerevisiae deletion strains, locus YHR079C, strain IRE1, hits give low values): 0.891
normalized growth (S. cerevisiae deletion strains, locus YHR082C, strain KSP1, hits give low values): 0.896
normalized growth (S. cerevisiae deletion strains, locus YHR205W, strain SCH9, hits give low values): 0.825
normalized growth (S. cerevisiae deletion strains, locus YIL147C, strain SLN1, hits give low values): 0.971
normalized growth (S. cerevisiae deletion strains, locus YJL095W, strain BCK1, hits give low values): 0.819
normalized growth (S. cerevisiae deletion strains, locus YJL128C, strain PBS2, hits give low values): 0.92
normalized growth (S. cerevisiae deletion strains, locus YJL157C, strain FAR1, hits give low values): 0.869
normalized growth (S. cerevisiae deletion strains, locus YJR016C, strain ILV3, hits give low values): 0.973
normalized growth (S. cerevisiae deletion strains, locus YJR066W, strain TOR1 (second series), hits give low values): 0.987
normalized growth (S. cerevisiae deletion strains, locus YJR066W, strain TOR1, hits give low values): 0.833
normalized growth (S. cerevisiae deletion strains, locus YKL048C, strain ELM1, hits give low values): 0.941
normalized growth (S. cerevisiae deletion strains, locus YKL067W, strain YNK1, hits give low values): 0.879
normalized growth (S. cerevisiae deletion strains, locus YKL101W, strain HSL1, hits give low values): 0.928
normalized growth (S. cerevisiae deletion strains, locus YKL193C, strain SDS22, hits give low values): 0.959
normalized growth (S. cerevisiae deletion strains, locus YKL203C, strain TOR2, hits give low values): 0.901
normalized growth (S. cerevisiae deletion strains, locus YLR113W, strain HOG1, hits give low values): 0.802 (active)
normalized growth (S. cerevisiae deletion strains, locus YLR133W, strain CKI1, hits give low values): 0.884
normalized growth (S. cerevisiae deletion strains, locus YLR403W, strain SFP1, hits give low values): 0.855
normalized growth (S. cerevisiae deletion strains, locus YML070W, strain DAK1, hits give low values): 0.906
normalized growth (S. cerevisiae deletion strains, locus YMR001C, strain CDC5, hits give low values): 0.966
normalized growth (S. cerevisiae deletion strains, locus YMR205C, strain PFK2 (second series), hits give low values): 0.891
normalized growth (S. cerevisiae deletion strains, locus YMR277W, strain FCP1, hits give low values): 0.963
normalized growth (S. cerevisiae deletion strains, locus YNL006W, strain LST8, hits give low values): 0.97
normalized growth (S. cerevisiae deletion strains, locus YNL020C, strain ARK1, hits give low values): 0.851
normalized growth (S. cerevisiae deletion strains, locus YNL161W, strain CBK1, hits give low values): 0.974
normalized growth (S. cerevisiae deletion strains, locus YNL183C, strain NPR1, hits give low values): 0.816
normalized growth (S. cerevisiae deletion strains, locus YNL207W, strain RIO2, hits give low values): 0.96
normalized growth (S. cerevisiae deletion strains, locus YNL222W, strain SSU72, hits give low values): 0.97
normalized growth (S. cerevisiae deletion strains, locus YNL307C, strain MCK1 (second series), hits give low values): 0.861
normalized growth (S. cerevisiae deletion strains, locus YOL078W, strain AVO1, hits give low values): 0.961
normalized growth (S. cerevisiae deletion strains, locus YOL136C, strain PFK27, hits give low values): 0.884
normalized growth (S. cerevisiae deletion strains, locus YOR061W, strain CKA2, hits give low values): 0.865
normalized growth (S. cerevisiae deletion strains, locus YOR119C, strain RIO1, hits give low values): 0.921
normalized growth (S. cerevisiae deletion strains, locus YOR231W, strain MKK1, hits give low values): 0.883
normalized growth (S. cerevisiae deletion strains, locus YOR329C, strain SCD5, hits give low values): 0.976
normalized growth (S. cerevisiae deletion strains, locus YPL031C, strain PHO85, hits give low values): 0.869
normalized growth (S. cerevisiae deletion strains, locus YPL153C, strain RAD53, hits give low values): 0.889
normalized growth (S. cerevisiae deletion strains, locus YPL204W, strain HRR25, hits give low values): 0.87
normalized growth (S. cerevisiae deletion strains, locus YPL209C, strain IPL1, hits give low values): 0.972
normalized growth (S. cerevisiae deletion strains, locus YPL256C, strain CLN2, hits give low values): 0.891
normalized growth (S. cerevisiae deletion strains, locus YPR025C, strain CCL1, hits give low values): 0.968
normalized growth (S. cerevisiae deletion strains, locus YPR106W, strain ISR1, hits give low values): 0.959
normalized growth (S. cerevisiae deletion strains, locus YPR111W, strain DBF20, hits give low values): 0.958
normalized growth (S. cerevisiae deletion strains, strain NNK1, hits give low values): 0.959
normalized growth (S. cerevisiae deletion strains, strain TSCII, hits give low values): 0.969

FC(F)(F)c1cc(-c2ccc(Cl)cc2)nc2cc(C3CC3)nn12
normalized growth [3]: 1.03
normalized growth [4]: 1.01
normalized growth [1]: 1.03
normalized growth [5]: 0.99
normalized growth [6]: 1
normalized growth [7]: 1.03
normalized growth [2]: 1.16
normalized growth [8]: 1.02
normalized growth (S. cerevisiae deletion strains, locus YJL187C, strain SWE1, hits give low values): 1.01
normalized growth [9]: 1.04
normalized growth [10]: 1.01
normalized growth [11]: 1.01
normalized growth [12]: 1.02
normalized growth [13]: 1.05
normalized growth [14]: 1.06
normalized growth [15]: 1.02
normalized growth [16]: 1.01
normalized growth [17]: 1.01
normalized growth [18]: 1.02
normalized growth [19]: 1.05
normalized growth [20]: 1.02
normalized growth [21]: 1.01
normalized growth [22]: 1.08
normalized growth [23]: 1.03
normalized growth [24]: 1.02
normalized growth [25]: 1.15
normalized growth [26]: 0.997

Cc1cc(C(F)(F)F)n2nc(-c3ccc(C(C)(C)C)cc3)cc2n1
normalized growth [3]: 0.996
normalized growth [4]: 1.02
normalized growth [1]: 0.983
normalized growth [5]: 0.965
normalized growth [6]: 0.993
normalized growth [7]: 1.01
normalized growth [2]: 0.963
normalized growth [8]: 1.01
normalized growth [9]: 1.01
normalized growth [10]: 0.994
normalized growth [11]: 0.965
normalized growth [12]: 1
normalized growth [13]: 0.899
normalized growth [14]: 0.964
normalized growth [15]: 0.958
normalized growth [16]: 0.999
normalized growth [17]: 1.05
normalized growth (S. cerevisiae deletion strains, locus YMR307W, strain GAS1, hits give low values): 0.868
normalized growth [18]: 1.01
normalized growth [19]: 0.98
normalized growth [20]: 0.988
normalized growth [21]: 0.976
normalized growth [22]: 0.984
normalized growth [23]: 1.06
normalized growth [24]: 0.902
normalized growth [25]: 1.08
normalized growth [26]: 0.986

Reference: PubChem BioAssay AID1159580 (chemical genetic matrix, 2015)
